Results reported in ChEMBL document CHEMBL3988442, “University of Dundee, Small-Polar-MMV Screening Library” (2021).
For part of these data: Measured potencies and affinities stand elsewhere.

Key:
Design in all cases: scale not given: direction of the effect not stated beside the values
[1] = biological target: Protein translocase subunit SecA (Escherichia coli (strain K12)) (UniProt P10408); assay: Assay to Identify E. coli SecA ATPase Inhibitors; assay type: functional; details: 30 µM
[2] = biological target: T1, Ubiquitin-activating enzyme e1, putative (Leishmania donovani (strain BPK282A1)) (UniProt E9BSI1); assay: Leishmania donovani Ubiquitin Activating Enzyme (LdE1); assay type: functional; details: 30 µM
T1 sequence (whole entry): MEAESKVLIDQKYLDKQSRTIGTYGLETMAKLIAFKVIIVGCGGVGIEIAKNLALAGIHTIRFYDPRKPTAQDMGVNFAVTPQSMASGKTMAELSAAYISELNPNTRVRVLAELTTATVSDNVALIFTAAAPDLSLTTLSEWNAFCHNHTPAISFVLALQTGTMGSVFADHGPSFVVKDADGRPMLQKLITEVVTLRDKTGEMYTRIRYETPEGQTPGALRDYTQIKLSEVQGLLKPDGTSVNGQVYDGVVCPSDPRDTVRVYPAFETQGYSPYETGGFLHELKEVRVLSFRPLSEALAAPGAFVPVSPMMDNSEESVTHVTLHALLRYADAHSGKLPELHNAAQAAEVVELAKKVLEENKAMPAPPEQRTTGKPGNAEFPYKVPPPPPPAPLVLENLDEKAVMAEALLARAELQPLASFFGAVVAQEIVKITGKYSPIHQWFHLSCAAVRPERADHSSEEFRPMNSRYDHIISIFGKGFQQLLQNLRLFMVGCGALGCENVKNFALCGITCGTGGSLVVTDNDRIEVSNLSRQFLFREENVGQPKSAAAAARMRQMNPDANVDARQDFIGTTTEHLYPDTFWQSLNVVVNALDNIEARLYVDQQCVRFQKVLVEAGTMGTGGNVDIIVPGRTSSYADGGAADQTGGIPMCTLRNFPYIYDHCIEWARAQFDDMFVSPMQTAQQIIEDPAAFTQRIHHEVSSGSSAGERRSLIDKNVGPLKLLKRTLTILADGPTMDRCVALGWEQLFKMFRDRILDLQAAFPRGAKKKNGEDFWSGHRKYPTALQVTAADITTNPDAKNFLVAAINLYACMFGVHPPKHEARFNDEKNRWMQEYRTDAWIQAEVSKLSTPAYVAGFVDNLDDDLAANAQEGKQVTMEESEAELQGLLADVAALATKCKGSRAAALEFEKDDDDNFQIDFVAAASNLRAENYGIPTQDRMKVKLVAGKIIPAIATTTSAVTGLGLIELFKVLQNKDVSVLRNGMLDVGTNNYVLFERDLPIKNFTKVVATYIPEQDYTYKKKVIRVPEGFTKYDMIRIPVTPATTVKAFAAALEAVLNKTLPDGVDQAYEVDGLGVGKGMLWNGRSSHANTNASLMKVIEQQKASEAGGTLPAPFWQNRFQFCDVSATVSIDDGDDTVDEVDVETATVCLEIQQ

[3] = biological target: AMP-activated protein kinase, AMPK (Homo sapiens) (UniProt P54646+O43741+P54619+Q9UGJ0+Q9Y478+Q13131+Q9UGI9); assay: AMP-dependent Kinase enzyme assay. An in vitro enzyme assay that detects ADP turnover that is directly proportional to AMPK activity. This uses naive AMPK that is activated during the assay with MK-8722; assay type: functional; details: 30 µM
[4] = biological target: Sialic acid-binding Ig-like lectin 9 (Homo sapiens) (UniProt Q9Y336); assay: Hs-Siglec9 ALPHAscreen SOP 20170721; details: 10 µM
Sequence of Sialic acid-binding Ig-like lectin 9 (Homo sapiens) (Q9Y336 whole entry): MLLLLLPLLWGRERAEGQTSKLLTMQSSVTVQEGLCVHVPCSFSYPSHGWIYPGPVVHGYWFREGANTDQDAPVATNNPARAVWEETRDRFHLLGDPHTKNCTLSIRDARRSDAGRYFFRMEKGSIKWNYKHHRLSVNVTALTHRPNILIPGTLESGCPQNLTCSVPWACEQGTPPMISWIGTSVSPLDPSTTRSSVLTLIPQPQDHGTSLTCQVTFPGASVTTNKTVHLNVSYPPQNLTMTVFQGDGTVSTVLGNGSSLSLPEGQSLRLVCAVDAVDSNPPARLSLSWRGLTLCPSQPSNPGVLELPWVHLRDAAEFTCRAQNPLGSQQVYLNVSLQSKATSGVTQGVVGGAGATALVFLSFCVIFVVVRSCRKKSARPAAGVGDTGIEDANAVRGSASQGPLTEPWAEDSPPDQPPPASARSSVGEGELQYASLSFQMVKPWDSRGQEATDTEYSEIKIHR

[5] = tested on: Trypanosoma cruzi; assay: Trypanosoma cruzi phosphomannomutase and mannose-1-phosphate guanylyltransferase assay; assay type: functional; details: 10 µM
[6] = biological target: T2, Arginase-2, mitochondrial (Homo sapiens) (UniProt P78540); assay: in vitro enzyme assay to detect the production of urea directly proportional to the activity of Arginase II; assay type: functional; details: 33.3 µM; note: in the data most compounds retested in dose-response had high values
T2 sequence (whole entry): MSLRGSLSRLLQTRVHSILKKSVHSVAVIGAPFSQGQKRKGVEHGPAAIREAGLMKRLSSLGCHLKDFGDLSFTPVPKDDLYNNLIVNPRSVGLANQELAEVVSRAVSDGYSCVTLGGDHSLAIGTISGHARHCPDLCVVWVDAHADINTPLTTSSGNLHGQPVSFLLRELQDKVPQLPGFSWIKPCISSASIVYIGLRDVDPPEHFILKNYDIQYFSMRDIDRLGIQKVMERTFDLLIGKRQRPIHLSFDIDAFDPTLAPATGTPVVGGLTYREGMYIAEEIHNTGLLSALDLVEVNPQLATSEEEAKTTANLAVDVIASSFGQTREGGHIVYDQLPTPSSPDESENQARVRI

[7] = biological target: T3, Proteasome subunit beta (Trypanosoma cruzi) (UniProt O96673); assay: Trypanosoma cruzi proteasome chymotrypsin-like activity (TcProtChymo) assay.; note: in the data most compounds retested in dose-response had high values; assay type: functional; details: 9.37 µM
T3 sequence (whole entry): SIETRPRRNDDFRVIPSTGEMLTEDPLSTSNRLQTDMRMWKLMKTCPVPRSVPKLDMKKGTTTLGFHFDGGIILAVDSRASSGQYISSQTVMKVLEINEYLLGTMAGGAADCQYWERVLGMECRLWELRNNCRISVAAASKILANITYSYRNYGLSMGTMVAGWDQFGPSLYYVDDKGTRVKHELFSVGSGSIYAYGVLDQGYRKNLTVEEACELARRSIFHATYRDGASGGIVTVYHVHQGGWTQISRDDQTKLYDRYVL

[8] = species on record: Homo sapiens; assay: To identify inhibition of the IFN signalling (Jak-Stat) pathway via expression of an eGFP reporter gene under the control of an IFN-stimulated response element (ISRE) containing MxA promoter.; assay type: functional; details: 30 µM
[9] = biological target: T4, Tyrosyl-tRNA synthetase, putative (Trypanosoma cruzi (strain CL Brener)) (UniProt Q4DSP6); assay: Trypanosoma cruzi tyrosyl tRNA synthetase (TcYRS) _High Tyrosine SOP; assay type: functional; details: 30 µM; note: in the data most compounds retested in dose-response had high values
T4 sequence (whole entry): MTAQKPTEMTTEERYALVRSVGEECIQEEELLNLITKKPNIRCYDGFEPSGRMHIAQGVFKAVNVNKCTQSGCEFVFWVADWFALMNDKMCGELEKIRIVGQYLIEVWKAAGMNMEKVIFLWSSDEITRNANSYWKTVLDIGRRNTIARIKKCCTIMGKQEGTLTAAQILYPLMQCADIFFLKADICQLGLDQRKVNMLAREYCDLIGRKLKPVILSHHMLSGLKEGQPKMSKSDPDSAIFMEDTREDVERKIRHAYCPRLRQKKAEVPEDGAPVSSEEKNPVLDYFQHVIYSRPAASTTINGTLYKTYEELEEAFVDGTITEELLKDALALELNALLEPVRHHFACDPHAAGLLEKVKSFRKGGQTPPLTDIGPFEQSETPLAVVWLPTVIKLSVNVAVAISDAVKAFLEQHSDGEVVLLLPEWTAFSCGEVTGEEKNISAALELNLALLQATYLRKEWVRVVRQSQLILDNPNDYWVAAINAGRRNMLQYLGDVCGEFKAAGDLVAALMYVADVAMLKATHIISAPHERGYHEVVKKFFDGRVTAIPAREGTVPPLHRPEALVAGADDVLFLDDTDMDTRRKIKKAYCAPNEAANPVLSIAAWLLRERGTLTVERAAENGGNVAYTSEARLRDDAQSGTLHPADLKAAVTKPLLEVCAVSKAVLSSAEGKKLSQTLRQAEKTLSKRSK

[10] = biological target: T4, Tyrosyl-tRNA synthetase, putative (Trypanosoma cruzi (strain CL Brener)); assay: Trypanosoma cruzi tyrosyl tRNA synthetase (TcYRS) SOP; assay type: functional; details: 30 µM
[11] = biological target: Chromo domain-containing protein 1 (Saccharomyces cerevisiae (strain ATCC 204508 / S288c) (Baker's yeast)) (UniProt P32657); assay: ScCHD-1 Enzyme Inhibition Assay; assay type: functional; details: 30 µM; note: in the data most compounds retested in dose-response had high values
Sequence of Chromo domain-containing protein 1 (Saccharomyces cerevisiae (strain ATCC 204508 / S288c) (Baker's yeast)) (P32657 whole entry, the tested form may be a part): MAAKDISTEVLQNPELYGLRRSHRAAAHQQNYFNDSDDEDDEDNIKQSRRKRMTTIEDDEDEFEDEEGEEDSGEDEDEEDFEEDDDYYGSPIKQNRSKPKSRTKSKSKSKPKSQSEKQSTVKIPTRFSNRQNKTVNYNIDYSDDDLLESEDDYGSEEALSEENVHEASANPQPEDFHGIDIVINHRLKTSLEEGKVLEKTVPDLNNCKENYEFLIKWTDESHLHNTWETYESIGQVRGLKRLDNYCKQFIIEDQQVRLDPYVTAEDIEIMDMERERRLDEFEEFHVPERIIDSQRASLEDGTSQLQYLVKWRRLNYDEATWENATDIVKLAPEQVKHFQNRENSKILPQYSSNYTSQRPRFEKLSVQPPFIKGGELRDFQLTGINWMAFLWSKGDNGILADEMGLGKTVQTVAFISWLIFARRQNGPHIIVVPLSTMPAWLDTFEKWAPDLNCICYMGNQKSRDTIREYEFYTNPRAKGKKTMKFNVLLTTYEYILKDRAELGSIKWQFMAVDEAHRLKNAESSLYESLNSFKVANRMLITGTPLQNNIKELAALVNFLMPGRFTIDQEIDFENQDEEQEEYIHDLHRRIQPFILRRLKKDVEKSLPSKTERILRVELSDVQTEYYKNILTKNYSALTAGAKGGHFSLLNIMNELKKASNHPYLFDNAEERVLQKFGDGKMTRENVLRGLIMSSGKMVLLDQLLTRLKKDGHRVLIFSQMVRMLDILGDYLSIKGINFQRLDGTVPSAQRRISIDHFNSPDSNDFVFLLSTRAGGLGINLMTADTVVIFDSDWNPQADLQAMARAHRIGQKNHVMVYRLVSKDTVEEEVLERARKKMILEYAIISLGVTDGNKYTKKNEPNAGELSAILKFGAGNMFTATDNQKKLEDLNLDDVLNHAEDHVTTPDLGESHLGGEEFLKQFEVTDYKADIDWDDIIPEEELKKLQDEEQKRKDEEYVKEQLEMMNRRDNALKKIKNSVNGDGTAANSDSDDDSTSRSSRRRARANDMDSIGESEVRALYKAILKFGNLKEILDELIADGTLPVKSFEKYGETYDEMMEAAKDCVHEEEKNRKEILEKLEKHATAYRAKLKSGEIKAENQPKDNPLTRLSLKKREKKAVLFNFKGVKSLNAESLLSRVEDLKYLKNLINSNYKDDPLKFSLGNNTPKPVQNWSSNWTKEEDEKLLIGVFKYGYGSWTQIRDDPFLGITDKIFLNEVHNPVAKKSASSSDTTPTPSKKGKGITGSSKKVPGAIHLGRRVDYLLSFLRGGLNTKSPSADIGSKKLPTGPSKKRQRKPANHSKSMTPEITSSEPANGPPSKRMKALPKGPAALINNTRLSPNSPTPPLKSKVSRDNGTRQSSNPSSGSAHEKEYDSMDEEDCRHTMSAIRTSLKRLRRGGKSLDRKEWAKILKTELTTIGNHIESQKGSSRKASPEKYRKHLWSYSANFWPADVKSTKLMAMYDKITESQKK

Sequence of Protein translocase subunit SecA (Escherichia coli (strain K12)) (P10408 whole entry): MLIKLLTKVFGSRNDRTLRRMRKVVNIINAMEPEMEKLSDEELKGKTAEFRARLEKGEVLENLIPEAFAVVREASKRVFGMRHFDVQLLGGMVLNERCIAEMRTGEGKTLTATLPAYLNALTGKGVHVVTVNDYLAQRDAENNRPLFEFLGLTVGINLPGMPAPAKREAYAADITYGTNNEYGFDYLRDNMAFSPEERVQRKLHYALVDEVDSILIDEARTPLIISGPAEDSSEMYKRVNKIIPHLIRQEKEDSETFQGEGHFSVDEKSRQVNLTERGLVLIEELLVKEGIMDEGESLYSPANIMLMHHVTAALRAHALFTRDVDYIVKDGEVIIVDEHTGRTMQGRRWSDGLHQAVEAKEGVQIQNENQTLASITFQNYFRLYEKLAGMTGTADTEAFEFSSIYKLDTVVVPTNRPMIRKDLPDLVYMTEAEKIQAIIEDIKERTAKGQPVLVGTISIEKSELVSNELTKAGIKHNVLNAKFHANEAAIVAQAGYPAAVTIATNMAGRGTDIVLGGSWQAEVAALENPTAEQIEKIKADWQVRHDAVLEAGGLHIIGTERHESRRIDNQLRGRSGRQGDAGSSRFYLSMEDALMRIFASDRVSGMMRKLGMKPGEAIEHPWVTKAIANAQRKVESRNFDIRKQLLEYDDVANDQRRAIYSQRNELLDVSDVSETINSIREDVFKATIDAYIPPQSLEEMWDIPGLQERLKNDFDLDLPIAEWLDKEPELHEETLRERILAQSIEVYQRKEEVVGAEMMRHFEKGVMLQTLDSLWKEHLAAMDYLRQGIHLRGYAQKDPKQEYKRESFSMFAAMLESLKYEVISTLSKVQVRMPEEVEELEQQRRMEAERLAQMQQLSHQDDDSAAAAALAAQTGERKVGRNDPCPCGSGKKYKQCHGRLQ

Compound | Percent Effect [1] [%] | Percent Effect [2] [%] | Percent Effect [3] [%] | Percent Effect [4] [%] | Percent Effect [5] [%] | Percent Effect [6] [%] | Percent Effect [7] [%] | Percent Effect [8] [%] | Percent Effect [9] [%] | Percent Effect [10] [%] | Percent Effect [11] [%]
Cc1cccc(N2CCN(CCCNC(=O)c3nccn3C)CC2)c1 | -2.68 | 5.41 | -5.72 | -1.22 | 4.49 | 38.3 | 12.9 | 7.26 | 11.9 | 18.3 | -2.27
c1ccc2oc(N3CCCCC3Cn3cncn3)nc2c1 (centres undefined) | -9.23 | 18.9 | -13.5 | 28.6 | 11.4 | -2.4 | 2.69 | 1.84 | 7.92 | 25.6 | -5.86
CN(CCO)Cc1nnc(C2CCN(C(=O)c3cccnc3)CC2)n1C | -3.37 | 16 | -6.42 | 14.9 | 5.75 | 4.69 | 6.97 | 4.06 | 6.01 | 16.1 | -7.14
CCOc1ncccc1NC(=O)N1CCN(c2cccc(C)c2C)CC1 | -0.972 | 10.8 | 2.83 | -3.7 | -10.1 | 5.36 | 4.49 | 15.3 | 3.96 | 13.4 | 1.36
O=C(c1cc(F)ccc1F)C1CCN(C(=O)c2ccc(=O)[nH]n2)CC1 | -2.7 | 13 | 0.316 | 0.809 | -3.43 | 2.32 | 7.52 | 15.8 | 3.81 | 18.8 | -6.34
Cc1cc(C)c2c(OCC(=O)NC(C)C)nn(C)c2n1 | -3.72 | 10.8 | -1.72 | 25.4 | 7.72 | 11.4 | 6.9 | 10.7 | 0.529 | 12.2 | -13
CSc1ccccc1CN1CCCn2nc(CNC(=O)N(C)C)cc2C1 | -2.86 | 8.22 | -6.48 | 20.7 | 3.13 | 4.09 | 6.92 | 9.78 | 4.3 | 12.5 | 97.4
Cc1ccc(NC2CCN(C(=O)c3ccc(Cl)o3)CC2)nn1 | -6.79 | 0 | 5.42 | -2.43 | -6.01 | 1.15 | 17.4 | 24.5 | 0.49 | -7.32 | 4.23
Cc1noc(CN2CCN(Cc3cccs3)CC2)n1 | -0.284 | 15.6 | 3.17 | -3.65 | -5.24 | 4.27 | 0.845 | 22.4 | 6.8 | 19.5 | -5.19
